# Activity calls are given as the source filed them.
# How the values were obtained:
# [1] = tested on: Plasmodium falciparum Sir2 (PF13_0152, Sir2A); test: pfSir2 binders on small-molecule microarrays, primary screen, biochemical, small-molecule microarray, 635 nm fluorescence (AID 1098); settings: small-molecule microarray binding, fluorescence 635 nm; higher = more signal;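 note: score merges spot fluorescence intensity with its signal-to-noise ratio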
# [2] = small-molecule microarray binders of probe aDKK1, primary screen, biochemical, biotinylated probe, 635/667 nm fluorescence (AID 1099); settings: higher = more signal;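 note: score merges 667nm spot fluorescence with signal to noise across triplicate slides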
# [3] = small-molecule microarray binders of probe aCHRDL2, primary screen, biochemical, biotinylated probe, 635/667 nm fluorescence (AID 1100); settings: higher = more signal
# [4] = splicing luciferase reporter signal modulators, primary screen, spliceosome inhibition project, cell-based, HEK293, splice +/- reporter (AID 1101); settings: luminescence, 24 h, higher = more signal, called active from +8 up or from −8 down;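 note: HEK293 cells carrying a splicing-competent luciferase reporter gene; test concentration not given here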
# [5] = target: Fibroblast growth factor 10 (Homo sapiens) (UniProt O15520); test: FGF10 binders on small-molecule microarrays, primary screen, biochemical, small-molecule microarray, 635 nm fluorescence (AID 1102); settings: FGF10 binding, fluorescence 635 nm, higher = more signal
# Chain of Fibroblast growth factor 10 (Homo sapiens) (O15520 whole entry, looked up): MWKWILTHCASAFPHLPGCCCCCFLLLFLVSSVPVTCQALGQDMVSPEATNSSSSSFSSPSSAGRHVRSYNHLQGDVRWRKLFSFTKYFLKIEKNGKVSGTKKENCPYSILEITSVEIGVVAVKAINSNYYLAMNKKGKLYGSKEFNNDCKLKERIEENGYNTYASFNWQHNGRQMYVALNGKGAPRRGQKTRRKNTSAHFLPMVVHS
# [6] = tested on: glycogen synthase kinase-3 (GSK3A per assay name; protocol says GSK3B); test: GSK3 binders on small-molecule microarrays, primary screen, biochemical, small-molecule microarray, 635 nm fluorescence, GSK3A (AID 1103); settings: small-molecule microarray binding, fluorescence 635 nm; higher = more signal; note: the record names both GSK3A and GSK3B
# [7] = target: Epidermal growth factor receptor (Homo sapiens) (UniProt P00533); test: EGFR binders on small-molecule microarrays, primary screen, biochemical, small-molecule microarray, 635 nm fluorescence (AID 1104); settings: EGFR binding, higher = more signal;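 note: score merges 667 nm emission intensity with spot signal to noise over triplicate slides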
# Chain of Epidermal growth factor receptor (Homo sapiens) (P00533 whole entry, looked up): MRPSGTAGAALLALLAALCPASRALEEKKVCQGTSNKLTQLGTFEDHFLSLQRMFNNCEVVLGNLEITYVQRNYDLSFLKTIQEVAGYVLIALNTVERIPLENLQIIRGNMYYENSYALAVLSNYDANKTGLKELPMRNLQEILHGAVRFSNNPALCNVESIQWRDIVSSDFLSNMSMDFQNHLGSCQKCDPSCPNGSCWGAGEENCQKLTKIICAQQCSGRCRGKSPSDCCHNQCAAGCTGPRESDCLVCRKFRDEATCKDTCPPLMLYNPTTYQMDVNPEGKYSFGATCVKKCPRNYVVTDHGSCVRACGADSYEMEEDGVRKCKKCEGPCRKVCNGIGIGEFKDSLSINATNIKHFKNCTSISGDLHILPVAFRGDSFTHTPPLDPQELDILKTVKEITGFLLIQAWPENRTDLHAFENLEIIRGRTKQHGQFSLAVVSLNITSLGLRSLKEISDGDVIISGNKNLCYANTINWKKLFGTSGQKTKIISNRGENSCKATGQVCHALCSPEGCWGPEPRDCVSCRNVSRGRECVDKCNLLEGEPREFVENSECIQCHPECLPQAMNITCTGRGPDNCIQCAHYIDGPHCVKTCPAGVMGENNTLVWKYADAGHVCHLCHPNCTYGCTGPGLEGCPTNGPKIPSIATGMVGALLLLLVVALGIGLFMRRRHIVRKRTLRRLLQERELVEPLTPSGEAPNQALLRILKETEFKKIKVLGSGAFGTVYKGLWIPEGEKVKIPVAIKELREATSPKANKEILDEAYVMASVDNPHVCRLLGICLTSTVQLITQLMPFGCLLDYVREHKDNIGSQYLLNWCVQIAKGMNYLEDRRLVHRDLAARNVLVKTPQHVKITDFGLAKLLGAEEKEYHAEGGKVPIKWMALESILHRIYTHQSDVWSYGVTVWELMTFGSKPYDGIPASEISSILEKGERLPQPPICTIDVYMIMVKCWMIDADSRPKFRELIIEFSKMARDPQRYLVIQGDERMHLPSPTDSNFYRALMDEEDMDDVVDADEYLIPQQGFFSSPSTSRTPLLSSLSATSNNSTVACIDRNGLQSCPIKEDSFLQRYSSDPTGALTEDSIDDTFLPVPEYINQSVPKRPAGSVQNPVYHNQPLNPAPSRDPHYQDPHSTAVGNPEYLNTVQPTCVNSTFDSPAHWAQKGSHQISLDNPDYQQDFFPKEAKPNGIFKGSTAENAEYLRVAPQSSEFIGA
# [8] = target: Follistatin-related protein 3 (Homo sapiens) (UniProt O95633); test: FSTL3 binders on small-molecule microarrays, primary screen, biochemical, small-molecule microarray, 635 nm fluorescence (AID 1105); settings: FSTL3 binding, higher = more signal;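 note: score merges emission near 667 nm and signal to noise per printed spot across three slides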
# Chain of Follistatin-related protein 3 (Homo sapiens) (O95633 whole entry, looked up): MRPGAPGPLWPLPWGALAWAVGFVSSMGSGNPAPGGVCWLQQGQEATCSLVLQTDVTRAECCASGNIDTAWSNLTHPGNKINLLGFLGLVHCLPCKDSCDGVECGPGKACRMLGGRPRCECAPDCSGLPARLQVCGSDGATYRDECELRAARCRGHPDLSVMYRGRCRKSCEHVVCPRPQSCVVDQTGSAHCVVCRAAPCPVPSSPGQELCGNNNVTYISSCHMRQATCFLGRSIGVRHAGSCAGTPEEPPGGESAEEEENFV
# [9] = target: Dickkopf-related protein 1 (Homo sapiens) (UniProt O94907); test: DKK1 binders on small-molecule microarrays, primary screen, biochemical, small-molecule microarray, 635 nm fluorescence scan (AID 1106); settings: DKK1 binding, higher = more signal;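 note: score merges emission near 667 nm with signal to noise over three replicate slides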
# Chain of Dickkopf-related protein 1 (Homo sapiens) (O94907 whole entry, looked up): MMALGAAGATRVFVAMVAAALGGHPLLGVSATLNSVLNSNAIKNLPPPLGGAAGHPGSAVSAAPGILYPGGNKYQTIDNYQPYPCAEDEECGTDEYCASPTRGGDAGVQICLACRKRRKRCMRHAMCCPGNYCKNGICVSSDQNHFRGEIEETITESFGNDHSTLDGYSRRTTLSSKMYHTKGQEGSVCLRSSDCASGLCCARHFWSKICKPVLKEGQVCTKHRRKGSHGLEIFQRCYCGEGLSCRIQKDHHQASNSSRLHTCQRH
# [10] = tested on: Inhibin beta A chain (activin A); test: INHBA (activin A) binders on microarrays, primary screen, biochemical, small-molecule microarray, 635 nm fluorescence scan (AID 1107); settings: small-molecule microarray binding, higher = more signal;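 note: mouse activin A protein probed at 4.33 µg/mL on printed slides; score merges bound-protein fluorescence near 667 nm with spot signal-to-noise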
# [11] = tested on: Human papillomavirus type 1a protein E7 (residues 44-93); test: HPV1a E7 fragment binders on microarrays, primary screen, biochemical, small-molecule microarray, residues 44-93, 635 nm fluorescence (AID 1108); settings: small-molecule microarray binding, fluorescence 635 nm; higher = more signal;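 note: E7 fragment applied at 1 µg/mL in TBST for 1 h at 4 C; score combines spot fluorescence with its signal to noise ratio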
# [12] = modulators of HCV replicon luciferase signal, primary screen, HCV replication inhibitor project, Huh7 cells, luciferase reporter (AID 1109); settings: 48 h, higher = more signal;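 note: huh7 hepatoma cells harbouring a luciferase neomycin HCV replicon reporter; luciferase luminescence as measure of HCV replicon replication; test concentration not given here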
# [13] = target: Left-right determination factor 2 (Homo sapiens) (UniProt O00292); test: LEFTY2 binders on small-molecule microarrays, primary screen, biochemical, small-molecule microarray, 635 nm fluorescence scan (AID 1110); settings: LEFTY2 binding, higher = more signal
# Chain of Left-right determination factor 2 (Homo sapiens) (O00292 whole entry, looked up): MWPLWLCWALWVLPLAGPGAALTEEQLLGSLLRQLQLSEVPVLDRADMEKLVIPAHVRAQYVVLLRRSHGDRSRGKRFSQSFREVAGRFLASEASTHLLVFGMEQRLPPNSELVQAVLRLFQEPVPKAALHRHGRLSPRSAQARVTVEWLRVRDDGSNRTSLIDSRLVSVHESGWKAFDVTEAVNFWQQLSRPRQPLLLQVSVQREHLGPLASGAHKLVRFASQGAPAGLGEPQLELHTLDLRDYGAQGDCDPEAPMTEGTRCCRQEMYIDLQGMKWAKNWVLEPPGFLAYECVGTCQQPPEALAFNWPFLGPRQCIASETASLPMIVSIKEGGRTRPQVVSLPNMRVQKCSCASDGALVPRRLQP
# [14] = target: Calmodulin-1 (Homo sapiens) (UniProt P0DP23); test: CALM1 binders on microarrays, EGTA buffer, profiling panel, biochemical, small-molecule microarray, Cy5-labelled CALM1 (AID 1111); settings: Cy5-CALM1 binding fluorescence, higher = more signal;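 note: labelled calmodulin applied in Tris saline Tween buffer holding calcium plus EGTA and DTT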
# [15] = target: Calmodulin-1 (Homo sapiens) (UniProt P0DP23); test: calcium-bound CALM1 binders on microarrays, profiling panel, artefact control for SMM control-protein annotation, biochemical, small-molecule microarray, Cy5-labelled CALM1, plus calcium (AID 1112); settings: Cy5-CALM1 binding fluorescence, higher = more signal;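 note: score merges spot fluorescence with signal to noise from triplicate slides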
# [16] = small-molecule microarray binders of probe aWnt5a, primary screen, biochemical, biotinylated probe, 635/667 nm fluorescence (AID 1113); settings: higher = more signal;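 note: score merges 667 nm fluorescence intensity with signal-to-noise per printed feature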
# [17] = small-molecule microarray binders of probe aShh, primary screen, biochemical, biotinylated probe, 635/667 nm fluorescence (AID 1114); settings: higher = more signal;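 note: probe is biotin-labelled aShh protein from a stem cell growth factor screen; measures binding of labelled protein to compounds printed on the slide; score merges feature fluorescence at 667 nm with signal-to-noise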
# [18] = small-molecule microarray binders of probe aNog, primary screen, biochemical, biotinylated probe, 635/667 nm fluorescence (AID 1115); settings: higher = more signal;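 note: probe is biotinylated aNog protein used at 0.15 µg/mL for 1 h at 4 C; z-score combines 667 nm fluorescence of each spot with its signal to noise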
# [19] = target: Torsin-1A-interacting protein 1 (Homo sapiens) (UniProt Q5JTV8); test: LAP1 binders from COS7 cell lysate, primary screen, small-molecule microarray, 635/667 nm fluorescence (AID 1116); settings: COS7-hLAP1 lysate binding, 635 nm fluorescence, higher = more signal
# Chain of Torsin-1A-interacting protein 1 (Homo sapiens) (Q5JTV8 whole entry, looked up): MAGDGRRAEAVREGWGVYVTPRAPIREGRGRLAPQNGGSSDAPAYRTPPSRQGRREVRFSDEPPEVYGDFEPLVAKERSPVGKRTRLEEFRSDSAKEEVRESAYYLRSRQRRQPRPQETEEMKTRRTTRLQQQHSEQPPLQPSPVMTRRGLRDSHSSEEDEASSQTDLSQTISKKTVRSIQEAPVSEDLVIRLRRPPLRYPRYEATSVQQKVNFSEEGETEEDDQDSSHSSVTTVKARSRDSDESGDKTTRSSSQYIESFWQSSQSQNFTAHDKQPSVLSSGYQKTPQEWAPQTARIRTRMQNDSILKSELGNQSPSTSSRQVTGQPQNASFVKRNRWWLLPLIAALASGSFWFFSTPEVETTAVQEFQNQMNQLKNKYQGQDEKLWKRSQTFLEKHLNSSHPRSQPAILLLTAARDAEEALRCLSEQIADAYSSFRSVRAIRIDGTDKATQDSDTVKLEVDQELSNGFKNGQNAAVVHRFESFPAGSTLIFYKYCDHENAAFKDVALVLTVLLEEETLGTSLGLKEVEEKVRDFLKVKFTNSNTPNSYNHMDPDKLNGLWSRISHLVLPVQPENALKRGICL
# [20] = target: Alpha-bungarotoxin (Bungarus multicinctus) (UniProt P60615); test: alpha-bungarotoxin binders on microarray, profiling panel, artefact control for SMM control protein annotation, biochemical, small-molecule microarray, Alexa647 label, 635/667 nm fluorescence (AID 1117); settings: alpha-BTX-A647 binding fluorescence, higher = more signal
# Chain of Alpha-bungarotoxin (Bungarus multicinctus) (P60615 whole entry, looked up): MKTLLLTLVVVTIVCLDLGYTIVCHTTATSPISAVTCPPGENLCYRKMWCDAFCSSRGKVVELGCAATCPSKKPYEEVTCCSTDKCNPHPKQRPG
Compound,composite z-score [1],composite z-score [2],composite z-score [3],z-score [4],composite z-score [5],composite z-score [6],composite z-score [7],composite z-score [8],composite z-score [9],composite z-score [10],composite z-score [11],z-score [12],composite z-score [13],composite z-score [14],composite z-score [15],composite z-score [16],composite z-score [17],composite z-score [18],composite z-score [19],composite z-score [20]
COc1ccc(NN2C(C(O)c3cc(C(F)(F)F)cc(C(F)(F)F)c3)C=CC3C(=O)N(C4CCCCC4)C(=O)C32)cc1 (stereo not given),1.12,1.28,0.751,-1.08 (inactive),0.37,0.977,0.0981,0.384,-0.292,0.639,0.258,-1.79,-0.0774,1.66,0.0635,0.485,0.611,1.82,1.06,0.698
CN1C(=O)C2C=CC(C(O)c3ccc(-c4ccccc4)s3)N(Nc3ccccc3)C2C1=O (stereo not given),1.27,0.644,1.1,1.43 (inactive),0.737,0.703,0.138,0.898,-0.0947,1.23,0.965,-0.593,0.0874,1.41,0.186,-0.0103,0.296,1.49,1.07,2
CC(C)c1ccc(NN2C(C(O)C(C)C)C=CC3C(=O)N(c4ccccc4)C(=O)C32)cc1 (stereo not given),1.06,1.26,1.14,0.437 (inactive),0.651,1.31,0.389,0.926,-0.103,0.496,0.713,2.43,0.136,2.1,0.721,0.168,0.998,1.8,0.817,1.49
CC(C)CNC(=O)[C@@H]1c2ccccc2C(=O)N(C2Cc3ccccc3C2)[C@H]1c1ccc(CO)cc1,1.41,-0.0818,0.435,-0.179 (inactive),-0.127,-0.0545,-0.267,-0.192,-0.777,0.245,1.11,-0.235,-0.325,-0.588,-0.616,-0.101,-0.185,0.325,0.691,-0.205
CC(C)CNC(=O)[C@@]1(C)c2ccccc2C(=O)N(Cc2cc(F)cc(C(F)(F)F)c2)[C@H]1c1ccc(CO)cc1,0.972,-0.162,0.35,0.451 (inactive),0.398,0.729,0.181,0.379,0.343,0.938,1.35,-0.732,0.0867,0.0765,0.0987,-0.17,0.0639,0.341,1.98,0.884
O=C1O[C@@H](c2ccccc2)[C@@H](c2ccccc2)N2[C@@H](c3ccc(O)cc3)[C@]3(C(=O)Nc4ccc(C#CC5=CCCCC5)cc43)[C@@H](C(=O)N3CCCCCCC3)[C@H]12,1.6,1.53,1.25,-1.28 (inactive),0.66,1.29,0.623,1.35,0.485,1.79,1.38,-1.46,0.455,1.61,0.485,0.654,2.04,2.52,3.16,2.25
O=C1C2C=CC(C(O)c3ccc([N+](=O)[O-])cc3)N(Nc3ccccc3)C2C(=O)N1c1ccccc1 (stereo not given),1.32,0.3,0.585,4.07 (inactive),0.466,0.273,-0.0215,0.481,-0.521,0.87,0.342,0.649,-0.0424,0.0871,-0.447,-0.0512,0.284,-0.175,-0.175,-0.0428
COC(=O)[C@@]1(Cc2ccc(F)cc2)[C@H]2c3cc(C(=O)N(C)C)n(CCN4CCOCC4)c3C[C@H]2CN1C(=O)c1ccccc1,0.756,1.72,0.868,-0.575 (inactive),1.03,1.12,0.045,-0.265,-0.431,0.84,0.357,0.349,0.134,0.639,-0.125,0.974,0.275,0.932,0.868,0.0194
COc1ccc([Si](C)(C)[C@@H]2[C@@H](CCO)O[C@]3(C(=O)N(Cc4ccccc4)c4ccc(N5C(=O)c6ccccc6Oc6ccccc65)cc43)[C@H]2C)cc1,0.0104,-0.171,0.462,-1.28 (inactive),-0.673,-1.02,-1.04,-0.398,-0.328,-0.0458,-0.175,-4.15,-0.75,0.417,0.925,-0.208,-0.0605,-0.0541,-0.361,0.367
COCCOC(=O)N1C(=O)[C@@]2(c3cc(C#CC4(O)CCCCCC4)ccc31)[C@H](C(=O)N1CCc3cc(OC)c(OC)cc3C1)[C@H]1C(=O)O[C@H](c3ccccc3)[C@H](c3ccccc3)N1[C@@H]2c1ccc(O)cc1,0.974,0.142,0.248,0.543 (inactive),1.02,1.32,0.648,1.02,0.639,0.122,1.02,-1.01,0.729,0.621,-0.394,-0.0512,0.191,-0.411,1.12,1.17
